Nine molecules from PubChem BioAssay (NCI) can be followed below.

Test in all cases: NCI-60 one-dose screen, 48 h (100 = growth as untreated, 0 = no growth, -100 = all killed)
Settings in all cases: 10 µM unless noted

For assay [1], the system named is NCI-H23 lung.
The subject of assay [2] is NCI-H226 lung.
Assay [3] relates to NCI-H322M lung.
Assay [4] has as its system HOP-62 NSCLC.
The subject of assay [5] is NCI-H460 lung.
The subject of assay [6] is NCI-H522 lung.
Assay [7] relates to A549/ATCC NSCLC.
The subject of assay [8] is 786-0 renal.
The test system of assay [9] is COLO 205 colon.
Assay [10] deals with DU-145 prostate.
For assay [11], the system named is K-562 leukemia.
Assay [12] relates to MALME-3M melanoma.
Assay [13] relates to MDA-MB-231 breast.
Assay [14] relates to RXF 393 renal.
Assay [15] has as its system SF-268 CNS.
Assay [16] relates to SF-539 CNS.
The test system of assay [17] is UACC-257 melanoma.
Assay [18] concerns M14 melanoma.
Assay [19] deals with HCT-15 colon.
Assay [20] concerns SF-295 CNS.

This is part of a sample that, as a whole, favours compounds with a hit. Of some 83,000 tested, about 20% had one in any assay.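 Values shown are percent growth following 48 h exposure of cells in 96-well plates to a single concentration of compound; below 10 was considered active.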 Unmarked numbers belong to inactive results. The source made the active and inactive calls.

For the molecule `COc1ccc(-c2nn(-c3cccc(Cl)c3)cc2C2CC(c3ccccc3)=NN2C(C)=O)cc1` (centres undefined), the growth is 84.2% in assay [1]; 37.9% in assay [2]; 76.8% in assay [3]; -18.1% (active) in [4]; 39.6% in [5]; 60.9% in assay [6]. For the same molecule, the growth in assay [7] is 67.6%; in assay [8] it was 72.2%; in [9] it was 81.6%; in assay [10], 72.2%; in assay [11] it was 96.1%; in [12], 46.8%. The growth in assay [13] was 72.9%; in [14], 54.4%; in assay [15], 66.9%; in assay [16], 50.6%; in assay [17], 86.2%; in assay [18] it was 89.2%. The growth in assay [19] was 86%.

Consider `c1cnc2ccc3ncccc3c2c1`, for which the growth in assay [1] was 118%; in assay [2], 105%; in assay [3] it was 117%; in [4] it was 82.6%; in [5], 105%; in assay [6], 84.6%. Also, the growth is 90.2% in assay [7]; 103% in assay [8]; 109% in assay [9]; 117% in [10]; 106% in [11]; 146% in [12]. For the same molecule, the growth in assay [13] is 114%; in [15], 107%; in assay [20] it was 113%; in assay [16], 104%; in assay [17] it was 83.5%; in assay [18], 99.8%. Also, the growth in assay [19] was 108%.

Consider `CCc1ccc(CCN2C(=O)c3ccccc3C2=O)nc1`, for which the growth is 112% in assay [1]; 100% in assay [2]; 108% in [3]; 102% in assay [4]; 103% in [5]; 118% in [6]. The growth was 106% in [7]; 106% in assay [8]; 118% in [9]; 118% in [10]; 95.8% in [11]; 102% in assay [12]. Besides, the growth in [13] was 98.5%; in assay [15] it was 103%; in assay [20], 104%; in assay [16], 91.6%; in [17] it was 95.6%; in assay [18], 110%. Further, the growth in assay [19] is 113%.

With `COc1cc(/C=C2\COc3ccc(O)cc3C2=O)cc(OC)c1`, the growth in assay [1] was 93.8%; in assay [2], 94.9%; in [3] it was 90.8%; in assay [4] it was 86%; in assay [5] it was 82.4%; in [6], 32.3%. For the same molecule, the growth was 92.3% in [7]; 87.6% in assay [8]; 81.6% in [9]; 72% in assay [10]; 5.63% (active) in assay [11]; 70.3% in assay [12]. The growth in assay [13] was 77%; in assay [15] it was 85.2%; in assay [20], 93.4%; in assay [16], 80.7%; in assay [17] it was 82.1%; in assay [19], 37.9%.

Regarding `CCOC(=O)c1cc(-c2cccnc2)nc2c(Cl)cc(Cl)cc12`, the growth was 89.6% in assay [1]; 98.9% in [2]; 84.1% in [3]; 92.5% in [4]; 106% in assay [5]; 93.6% in assay [6]. In addition, the growth in [7] is 74.9%; in [8], 72.5%; in assay [9] it was 121%; in assay [10], 103%; in assay [11], 105%; in [12], 124%. In addition, the growth is 103% in assay [13]; 73% in assay [15]; 90.2% in assay [20]; 79.6% in assay [16]; 120% in [17]; 117% in assay [18]. Besides, the growth in [19] was 96.6%.

Regarding `CCCCCCC(C)(O)c1ccccc1` (centres undefined), the growth in assay [1] is 102%; in assay [2], 106%; in assay [3], 126%; in assay [4], 105%; in assay [5], 110%; in assay [6] it was 100%. Besides, the growth in [7] was 110%; in [8] it was 108%; in assay [9], 114%; in assay [10] it was 118%; in assay [11] it was 101%; in assay [13], 109%. The growth is 124% in assay [14]; 107% in [15]; 125% in assay [20]; 110% in [16]; 115% in assay [17]; 105% in [18]. Also, in [19], the growth is 110%.

For the molecule `NS(=O)(=O)c1ccc(NC2=C(Cl)C(=O)c3ccccc3C2=O)cc1`, the growth in assay [1] was 80.9%; in [2], 61.9%; in assay [3], 113%; in [4], 102%; in assay [5], 116%; in [6], 70.1%. Also, the growth is 112% in assay [7]; 104% in assay [8]; 95.2% in [9]; 142% in [10]; 18.6% in assay [11]; 135% in assay [12]. The growth in assay [13] was 79.7%; in assay [15] it was 118%; in assay [20] it was 111%; in assay [16] it was 89.6%; in assay [17], 92.5%; in [18] it was 99.9%. The growth in assay [19] is 46.5%.

Turning to `Clc1ccc(-c2nc(-c3cccs3)no2)c(Cl)c1`, the growth in assay [1] was 92.6%; in assay [2], 88.7%; in assay [3], 120%; in [4], 84.9%; in [5] it was 92.1%; in [6], 91.4%. In addition, the growth in [7] was 91.4%; in assay [8] it was 97.4%; in [9] it was 106%; in assay [10], 99.3%; in assay [11], 96.1%; in [12], 103%. The growth in [14] is 107%; in [15], 99.2%; in [20], 107%; in assay [16], 108%; in assay [17], 76.2%; in assay [18], 100%. Moreover, the growth in assay [19] is 73.5%.

As to `COC(=O)CC1=C(C)/C(=C/c2[nH]c(-c3ccc[nH]3)cc2OC)N=C1C`, the growth in assay [1] was 6.26% (active); in assay [2], 24.6%; in assay [3], 18.2%; in assay [4] it was -10.9% (active); in [5] it was 4.72% (active); in [6], -74.8% (active). Moreover, the growth is 9.1% (active) in assay [7]; -2.31% (active) in assay [8]; 9.09% (active) in [9]; 24.2% in assay [10]; -23.6% (active) in assay [11]; -14.3% (active) in [13]. Moreover, the growth in assay [14] was 8.29% (active); in assay [15], 22.7%; in assay [20] it was -46.6% (active); in assay [16], -4.76% (active); in assay [17] it was -8.53% (active); in assay [18] it was 7.46% (active).
